# Laboratory results published in publication PMC7862700, “An all-to-all approach to the identification of sequence-specific readers for epigenetic DNA modifications on cytosine”.
# Tests used:
# Assay in all cases: DAPPL (digital affinity profiling via proximity ligation, sequencing); 10 mM Tris-HCl pH 7.5, 50 mM NaCl, 1 mM DTT, 4% glycerol, room temperature, 30 min; GST-TFs on glutathione beads, 16-mer random dsDNA library, 0.1% formaldehyde crosslink after washing; high values mean tight binding
# [1] = target: T1, FLI1 (Homo sapiens, UniProt Q01543 1-452); conditions: protein: recombinant; tags: N-terminal GST; dsDNA, one strand shown
# T1 sequence: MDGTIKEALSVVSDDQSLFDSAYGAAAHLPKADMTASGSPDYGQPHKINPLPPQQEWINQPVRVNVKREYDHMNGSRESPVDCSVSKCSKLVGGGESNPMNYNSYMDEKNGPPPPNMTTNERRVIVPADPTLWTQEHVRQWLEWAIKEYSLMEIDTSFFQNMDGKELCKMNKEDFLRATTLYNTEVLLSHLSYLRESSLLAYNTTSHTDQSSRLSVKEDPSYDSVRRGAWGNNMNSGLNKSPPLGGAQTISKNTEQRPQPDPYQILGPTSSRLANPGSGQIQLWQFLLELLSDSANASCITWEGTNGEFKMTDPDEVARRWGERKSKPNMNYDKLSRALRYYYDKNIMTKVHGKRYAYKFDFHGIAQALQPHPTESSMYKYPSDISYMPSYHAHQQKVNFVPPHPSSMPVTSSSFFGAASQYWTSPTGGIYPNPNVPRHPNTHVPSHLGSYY
# Summary of the method: (§1)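 Pools of DNA-barcoded human transcription factors, expressed in yeast as GST fusions on glutathione beads and combined with a tag-only sample, were incubated with 200 nmole of a 16-mer random double-stranded DNA library. Incubation took 30 min at room temperature in Tris/NaCl/DTT/glycerol buffer and was followed by washing, 0.1% formaldehyde crosslinking, proximity ligation (BsaI/T4 ligase, 1 h, 37 °C), PCR amplification and sequencing on an Illumina NextSeq500. Binding signal is the ratio of a hexamer's read frequency for a factor to its frequency for the tag-only sample.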
# [2] = target: T2, ELK1 (Homo sapiens, UniProt P19419 1-428); conditions: protein: recombinant; tags: N-terminal GST; dsDNA, one strand shown
# T2 sequence: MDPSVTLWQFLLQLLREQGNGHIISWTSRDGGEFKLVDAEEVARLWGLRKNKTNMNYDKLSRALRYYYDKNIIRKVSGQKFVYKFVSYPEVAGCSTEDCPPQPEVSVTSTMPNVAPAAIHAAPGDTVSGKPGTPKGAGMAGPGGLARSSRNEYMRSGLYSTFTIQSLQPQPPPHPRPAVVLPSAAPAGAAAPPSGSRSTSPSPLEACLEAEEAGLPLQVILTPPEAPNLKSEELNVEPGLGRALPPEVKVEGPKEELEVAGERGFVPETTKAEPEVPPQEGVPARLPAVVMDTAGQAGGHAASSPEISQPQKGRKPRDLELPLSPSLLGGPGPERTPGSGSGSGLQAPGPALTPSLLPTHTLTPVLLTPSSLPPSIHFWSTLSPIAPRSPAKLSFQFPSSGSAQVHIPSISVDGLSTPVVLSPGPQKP
# Summary of the method: as §1
# [3] = target: T3, GABPA (Homo sapiens, UniProt Q06546 1-454); conditions: protein: recombinant; tags: N-terminal GST; dsDNA, one strand shown
# T3 sequence: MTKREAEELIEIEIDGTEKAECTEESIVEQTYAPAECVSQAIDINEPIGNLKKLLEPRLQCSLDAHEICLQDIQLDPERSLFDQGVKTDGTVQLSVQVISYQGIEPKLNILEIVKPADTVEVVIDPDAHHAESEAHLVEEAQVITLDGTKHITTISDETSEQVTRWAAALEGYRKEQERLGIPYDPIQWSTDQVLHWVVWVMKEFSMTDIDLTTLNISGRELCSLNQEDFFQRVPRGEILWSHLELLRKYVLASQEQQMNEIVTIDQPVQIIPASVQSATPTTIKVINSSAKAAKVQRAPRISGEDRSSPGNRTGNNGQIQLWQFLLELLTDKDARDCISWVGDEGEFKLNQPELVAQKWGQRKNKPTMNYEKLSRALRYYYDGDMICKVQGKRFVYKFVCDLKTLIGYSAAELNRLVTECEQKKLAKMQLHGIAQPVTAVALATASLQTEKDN
# Summary of the method: as §1
# [4] = target: T4, ERG (Homo sapiens, UniProt P11308 1-479); conditions: protein: recombinant; tags: N-terminal GST; dsDNA, one strand shown
# T4 sequence: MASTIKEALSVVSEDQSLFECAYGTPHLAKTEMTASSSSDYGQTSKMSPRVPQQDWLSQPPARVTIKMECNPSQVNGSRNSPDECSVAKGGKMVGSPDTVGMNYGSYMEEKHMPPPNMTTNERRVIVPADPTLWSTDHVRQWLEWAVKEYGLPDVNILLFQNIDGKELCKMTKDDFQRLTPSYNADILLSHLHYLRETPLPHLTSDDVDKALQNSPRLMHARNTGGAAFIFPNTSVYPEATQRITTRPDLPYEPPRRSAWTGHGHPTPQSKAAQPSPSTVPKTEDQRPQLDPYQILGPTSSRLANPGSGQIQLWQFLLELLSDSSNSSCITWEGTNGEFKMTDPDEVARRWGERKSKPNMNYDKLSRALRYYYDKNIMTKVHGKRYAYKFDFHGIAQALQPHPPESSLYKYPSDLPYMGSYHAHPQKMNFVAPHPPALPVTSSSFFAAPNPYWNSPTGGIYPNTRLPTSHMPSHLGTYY
# Summary of the method: as §1
# [5] = target: ELF1 (Homo sapiens, UniProt P32519 1-619); conditions: protein: recombinant; tags: N-terminal GST; dsDNA, one strand shown
# Summary of the method: as §1
# [6] = target: T5, EHF (Homo sapiens, UniProt Q9NZC4 1-300); conditions: protein: recombinant; tags: N-terminal GST; dsDNA, one strand shown
# T5 sequence: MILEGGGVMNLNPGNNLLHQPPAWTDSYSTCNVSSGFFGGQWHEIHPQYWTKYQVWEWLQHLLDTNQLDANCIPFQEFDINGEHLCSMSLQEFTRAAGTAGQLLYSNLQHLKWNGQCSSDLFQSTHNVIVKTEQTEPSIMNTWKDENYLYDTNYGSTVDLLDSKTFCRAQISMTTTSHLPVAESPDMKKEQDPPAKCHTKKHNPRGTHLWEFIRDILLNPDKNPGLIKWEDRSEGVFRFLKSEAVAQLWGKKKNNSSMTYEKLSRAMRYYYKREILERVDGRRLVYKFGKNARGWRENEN
# Summary of the method: as §1
# [7] = target: SPI1 (Homo sapiens, UniProt P17947 1-270); conditions: protein: recombinant; tags: N-terminal GST; dsDNA, one strand shown
# Summary of the method: as §1
# [8] = target: SPIB (Homo sapiens, UniProt Q01892 1-262); conditions: protein: recombinant; tags: N-terminal GST; dsDNA, one strand shown
# Summary of the method: as §1
# [9] = target: T6, ELK3 (Homo sapiens, UniProt P41970 1-407); conditions: protein: recombinant; tags: N-terminal GST; dsDNA, one strand shown
# T6 sequence: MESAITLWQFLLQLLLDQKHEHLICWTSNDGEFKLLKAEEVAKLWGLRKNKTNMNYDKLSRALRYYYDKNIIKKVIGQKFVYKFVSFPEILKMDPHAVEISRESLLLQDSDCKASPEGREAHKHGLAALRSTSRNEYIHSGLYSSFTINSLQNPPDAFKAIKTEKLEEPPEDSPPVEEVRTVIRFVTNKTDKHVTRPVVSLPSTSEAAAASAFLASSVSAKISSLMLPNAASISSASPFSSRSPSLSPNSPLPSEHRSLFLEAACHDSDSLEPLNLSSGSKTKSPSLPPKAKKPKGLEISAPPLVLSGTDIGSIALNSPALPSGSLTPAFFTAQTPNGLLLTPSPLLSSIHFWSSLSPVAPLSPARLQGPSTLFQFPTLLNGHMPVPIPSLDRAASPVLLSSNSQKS
# Summary of the method: as §1
# [10] = target: T7, FEV (Homo sapiens, UniProt Q99581 1-238); conditions: protein: recombinant; tags: N-terminal GST; dsDNA, one strand shown
# T7 sequence: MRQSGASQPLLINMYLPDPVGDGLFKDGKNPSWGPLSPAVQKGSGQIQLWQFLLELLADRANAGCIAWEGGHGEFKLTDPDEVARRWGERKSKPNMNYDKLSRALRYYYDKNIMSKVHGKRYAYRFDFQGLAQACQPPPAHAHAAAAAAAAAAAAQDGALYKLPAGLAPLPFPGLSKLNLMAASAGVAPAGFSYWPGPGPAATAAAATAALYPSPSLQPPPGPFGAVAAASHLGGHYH
# Summary of the method: as §1
# [11] = target: ETV5 (Homo sapiens, UniProt P41161 1-510); conditions: protein: recombinant; tags: N-terminal GST; dsDNA, one strand shown
# Summary of the method: as §1
# [12] = target: HSF1 (Homo sapiens, UniProt Q00613 1-529); conditions: protein: recombinant; tags: N-terminal GST; chain copies: 3; dsDNA, one strand shown
# Summary of the method: as §1
# [13] = target: T8, SPIC (Homo sapiens, UniProt Q8N5J4 1-248); conditions: protein: recombinant; tags: N-terminal GST; dsDNA, one strand shown
# T8 sequence: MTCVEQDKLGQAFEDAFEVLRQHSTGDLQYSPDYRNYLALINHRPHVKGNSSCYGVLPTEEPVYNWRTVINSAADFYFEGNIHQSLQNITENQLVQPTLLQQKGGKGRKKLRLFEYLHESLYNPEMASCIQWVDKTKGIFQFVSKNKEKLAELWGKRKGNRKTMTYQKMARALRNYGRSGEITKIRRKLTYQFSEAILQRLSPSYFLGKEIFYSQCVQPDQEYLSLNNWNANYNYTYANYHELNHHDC
# Summary of the method: as §1
# [14] = target: ELF4 (Homo sapiens, UniProt Q99607 1-663); conditions: protein: recombinant; tags: N-terminal GST; dsDNA, one strand shown
# Summary of the method: as §1
# [15] = target: T9, ELK4 (Homo sapiens, UniProt P28324-2 1-405); conditions: protein: recombinant; tags: N-terminal GST; dsDNA, one strand shown
# T9 sequence: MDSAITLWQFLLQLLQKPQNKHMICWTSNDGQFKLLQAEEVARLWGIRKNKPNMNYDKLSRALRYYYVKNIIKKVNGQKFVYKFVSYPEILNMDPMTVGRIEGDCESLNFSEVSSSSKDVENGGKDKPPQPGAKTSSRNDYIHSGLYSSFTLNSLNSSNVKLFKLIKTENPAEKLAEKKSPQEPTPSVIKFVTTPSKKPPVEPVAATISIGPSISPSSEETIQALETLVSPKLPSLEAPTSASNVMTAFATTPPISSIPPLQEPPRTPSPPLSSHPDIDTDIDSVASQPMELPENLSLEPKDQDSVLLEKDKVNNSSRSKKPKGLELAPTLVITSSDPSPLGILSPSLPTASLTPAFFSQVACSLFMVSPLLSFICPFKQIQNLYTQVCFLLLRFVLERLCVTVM
# Summary of the method: as §1
# [16] = target: T10, ETV2 (Homo sapiens, UniProt O00321 1-342); conditions: protein: recombinant; tags: N-terminal GST; dsDNA, one strand shown
# T10 sequence: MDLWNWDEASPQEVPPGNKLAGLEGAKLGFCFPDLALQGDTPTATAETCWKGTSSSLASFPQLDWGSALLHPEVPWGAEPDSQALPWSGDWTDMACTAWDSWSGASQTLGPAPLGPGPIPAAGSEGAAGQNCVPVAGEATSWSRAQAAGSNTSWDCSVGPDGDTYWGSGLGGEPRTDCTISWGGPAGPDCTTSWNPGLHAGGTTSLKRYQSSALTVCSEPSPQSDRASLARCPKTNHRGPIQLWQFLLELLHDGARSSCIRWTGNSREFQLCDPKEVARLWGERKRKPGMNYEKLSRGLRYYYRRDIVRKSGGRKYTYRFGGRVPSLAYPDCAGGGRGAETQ
# Summary of the method: as §1
# [17] = target: T11, ELF3 (Homo sapiens, UniProt P78545 1-371); conditions: protein: recombinant; tags: N-terminal GST; dsDNA, one strand shown
# T11 sequence: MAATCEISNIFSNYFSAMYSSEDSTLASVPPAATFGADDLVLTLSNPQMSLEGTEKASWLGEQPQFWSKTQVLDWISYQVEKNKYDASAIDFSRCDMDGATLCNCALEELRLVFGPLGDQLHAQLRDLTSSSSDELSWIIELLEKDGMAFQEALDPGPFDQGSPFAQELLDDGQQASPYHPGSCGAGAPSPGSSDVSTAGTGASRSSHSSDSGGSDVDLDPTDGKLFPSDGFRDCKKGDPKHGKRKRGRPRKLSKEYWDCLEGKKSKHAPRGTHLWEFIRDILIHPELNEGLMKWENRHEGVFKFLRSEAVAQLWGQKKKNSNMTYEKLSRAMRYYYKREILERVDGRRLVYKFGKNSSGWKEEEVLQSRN
# Summary of the method: as §1
# [18] = target: CRX (Homo sapiens, UniProt O43186 1-299); conditions: protein: recombinant; tags: N-terminal GST; dsDNA, one strand shown
# Summary of the method: as §1
# [19] = target: ETV1 (Homo sapiens, UniProt P50549 1-477); conditions: protein: recombinant; tags: N-terminal GST; dsDNA, one strand shown
# Summary of the method: as §1
# Sequence of ELF4 (Q99607 whole entry): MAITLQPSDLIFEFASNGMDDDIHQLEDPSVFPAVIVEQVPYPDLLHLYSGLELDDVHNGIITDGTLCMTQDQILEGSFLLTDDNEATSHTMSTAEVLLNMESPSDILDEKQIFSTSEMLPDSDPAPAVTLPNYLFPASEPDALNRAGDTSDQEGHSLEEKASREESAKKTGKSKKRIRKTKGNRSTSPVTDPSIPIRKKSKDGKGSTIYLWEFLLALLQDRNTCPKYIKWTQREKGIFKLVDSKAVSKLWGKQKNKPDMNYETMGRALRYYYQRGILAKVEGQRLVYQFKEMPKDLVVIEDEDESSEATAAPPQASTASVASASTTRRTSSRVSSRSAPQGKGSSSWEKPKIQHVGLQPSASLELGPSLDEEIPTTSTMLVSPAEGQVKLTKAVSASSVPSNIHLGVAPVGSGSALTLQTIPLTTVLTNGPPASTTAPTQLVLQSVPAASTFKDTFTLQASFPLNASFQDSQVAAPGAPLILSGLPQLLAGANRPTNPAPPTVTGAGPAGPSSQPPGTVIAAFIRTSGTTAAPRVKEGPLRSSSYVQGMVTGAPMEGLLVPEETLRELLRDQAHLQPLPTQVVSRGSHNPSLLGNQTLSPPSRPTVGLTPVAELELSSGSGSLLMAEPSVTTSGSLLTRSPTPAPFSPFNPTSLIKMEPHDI
# Sequence of ETV5 (P41161 whole entry): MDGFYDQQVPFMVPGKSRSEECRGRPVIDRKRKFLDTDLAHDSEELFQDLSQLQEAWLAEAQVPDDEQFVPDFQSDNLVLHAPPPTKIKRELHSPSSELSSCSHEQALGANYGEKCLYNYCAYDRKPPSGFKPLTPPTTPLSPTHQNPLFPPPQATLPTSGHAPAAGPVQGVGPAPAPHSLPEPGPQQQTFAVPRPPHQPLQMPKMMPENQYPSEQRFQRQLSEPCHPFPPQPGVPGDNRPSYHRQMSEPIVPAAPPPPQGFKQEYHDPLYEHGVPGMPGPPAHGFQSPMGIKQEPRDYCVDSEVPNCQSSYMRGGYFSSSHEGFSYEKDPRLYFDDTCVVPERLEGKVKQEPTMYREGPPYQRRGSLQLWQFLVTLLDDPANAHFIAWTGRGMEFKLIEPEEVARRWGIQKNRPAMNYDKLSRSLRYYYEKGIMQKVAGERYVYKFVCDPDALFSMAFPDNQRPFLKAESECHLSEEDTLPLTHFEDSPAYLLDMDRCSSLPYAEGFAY
# Sequence of CRX (O43186 whole entry): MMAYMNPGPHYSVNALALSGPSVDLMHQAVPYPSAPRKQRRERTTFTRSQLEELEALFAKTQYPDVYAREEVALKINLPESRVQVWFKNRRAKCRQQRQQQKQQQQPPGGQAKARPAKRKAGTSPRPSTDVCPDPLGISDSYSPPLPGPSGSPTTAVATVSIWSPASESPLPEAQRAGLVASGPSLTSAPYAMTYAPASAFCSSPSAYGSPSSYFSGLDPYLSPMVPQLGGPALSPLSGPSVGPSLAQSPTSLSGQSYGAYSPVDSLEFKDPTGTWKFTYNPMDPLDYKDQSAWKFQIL
# Sequence of HSF1 (Q00613 whole entry): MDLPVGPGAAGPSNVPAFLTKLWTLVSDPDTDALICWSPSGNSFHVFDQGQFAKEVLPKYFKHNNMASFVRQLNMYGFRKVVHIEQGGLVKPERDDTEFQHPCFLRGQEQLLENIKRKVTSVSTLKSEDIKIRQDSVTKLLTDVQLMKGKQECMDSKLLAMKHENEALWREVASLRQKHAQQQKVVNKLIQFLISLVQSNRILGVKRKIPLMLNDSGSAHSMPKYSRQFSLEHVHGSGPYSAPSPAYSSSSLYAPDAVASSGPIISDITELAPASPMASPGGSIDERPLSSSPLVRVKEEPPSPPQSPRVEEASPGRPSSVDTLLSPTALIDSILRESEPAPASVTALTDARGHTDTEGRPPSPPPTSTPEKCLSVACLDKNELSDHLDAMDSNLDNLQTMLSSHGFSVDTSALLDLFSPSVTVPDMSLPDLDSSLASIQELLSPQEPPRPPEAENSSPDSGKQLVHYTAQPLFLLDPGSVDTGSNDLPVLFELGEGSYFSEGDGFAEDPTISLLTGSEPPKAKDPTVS
# Sequence of ELF1 (P32519 whole entry): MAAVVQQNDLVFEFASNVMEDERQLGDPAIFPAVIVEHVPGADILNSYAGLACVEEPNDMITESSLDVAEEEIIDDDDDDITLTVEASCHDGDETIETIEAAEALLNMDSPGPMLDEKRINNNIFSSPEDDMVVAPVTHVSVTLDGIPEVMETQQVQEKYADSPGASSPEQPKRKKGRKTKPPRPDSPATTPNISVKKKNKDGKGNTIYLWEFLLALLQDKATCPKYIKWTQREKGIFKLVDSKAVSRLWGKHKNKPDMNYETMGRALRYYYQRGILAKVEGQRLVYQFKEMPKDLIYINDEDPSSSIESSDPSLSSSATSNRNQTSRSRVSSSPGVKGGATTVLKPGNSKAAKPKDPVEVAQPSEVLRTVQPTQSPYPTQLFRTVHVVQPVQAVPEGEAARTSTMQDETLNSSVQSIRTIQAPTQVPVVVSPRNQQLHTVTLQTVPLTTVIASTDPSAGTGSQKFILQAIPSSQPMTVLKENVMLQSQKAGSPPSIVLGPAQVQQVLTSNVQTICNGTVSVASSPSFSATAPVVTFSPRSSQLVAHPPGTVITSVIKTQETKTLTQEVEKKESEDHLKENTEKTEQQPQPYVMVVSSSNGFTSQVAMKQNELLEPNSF
# Sequence of ETV1 (P50549 whole entry): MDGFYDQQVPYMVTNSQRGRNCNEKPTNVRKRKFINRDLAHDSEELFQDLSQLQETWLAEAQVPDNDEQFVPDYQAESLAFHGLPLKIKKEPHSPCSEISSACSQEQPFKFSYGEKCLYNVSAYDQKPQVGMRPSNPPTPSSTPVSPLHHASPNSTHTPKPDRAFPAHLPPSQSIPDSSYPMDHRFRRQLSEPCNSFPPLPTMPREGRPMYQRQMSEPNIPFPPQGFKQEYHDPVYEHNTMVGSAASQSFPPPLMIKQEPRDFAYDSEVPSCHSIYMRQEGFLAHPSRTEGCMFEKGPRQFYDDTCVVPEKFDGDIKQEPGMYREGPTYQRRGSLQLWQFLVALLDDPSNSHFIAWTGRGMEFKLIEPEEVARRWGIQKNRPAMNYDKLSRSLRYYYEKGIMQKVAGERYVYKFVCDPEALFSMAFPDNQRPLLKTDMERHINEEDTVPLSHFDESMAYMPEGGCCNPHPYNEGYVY
# Sequence of SPIB (Q01892 whole entry): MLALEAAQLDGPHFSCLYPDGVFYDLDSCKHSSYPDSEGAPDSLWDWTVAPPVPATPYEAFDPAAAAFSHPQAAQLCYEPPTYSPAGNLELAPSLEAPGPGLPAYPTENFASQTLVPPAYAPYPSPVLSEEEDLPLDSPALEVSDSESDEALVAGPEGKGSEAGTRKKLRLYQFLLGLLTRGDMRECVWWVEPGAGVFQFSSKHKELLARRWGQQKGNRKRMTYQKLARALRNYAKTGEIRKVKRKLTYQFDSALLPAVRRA
sequence,measurement,setting,value
ATTCGT,binding signal,[1],"1.24 fold enrichment (6-mer frequency, TF over GST control)"
same,binding signal,[2],"1.24 fold enrichment (6-mer frequency, TF over GST control)"
same,binding signal,[3],"1.05 fold enrichment (6-mer frequency, TF over GST control)"
same,binding signal,[4],"1.15 fold enrichment (6-mer frequency, TF over GST control)"
same,binding signal,[5],"1.17 fold enrichment (6-mer frequency, TF over GST control)"
same,binding signal,[6],"1.08 fold enrichment (6-mer frequency, TF over GST control)"
same,binding signal,[7],"1.11 fold enrichment (6-mer frequency, TF over GST control)"
same,binding signal,[8],"1.27 fold enrichment (6-mer frequency, TF over GST control)"
same,binding signal,[9],"1.08 fold enrichment (6-mer frequency, TF over GST control)"
same,binding signal,[10],"1.12 fold enrichment (6-mer frequency, TF over GST control)"
same,binding signal,[11],"1.19 fold enrichment (6-mer frequency, TF over GST control)"
same,binding signal,[12],"1.27 fold enrichment (6-mer frequency, TF over GST control)"
same,binding signal,[13],"1.25 fold enrichment (6-mer frequency, TF over GST control)"
same,binding signal,[14],"1.24 fold enrichment (6-mer frequency, TF over GST control)"
same,binding signal,[15],"1.11 fold enrichment (6-mer frequency, TF over GST control)"
same,binding signal,[16],"1.16 fold enrichment (6-mer frequency, TF over GST control)"
same,binding signal,[17],"1.37 fold enrichment (6-mer frequency, TF over GST control)"
same,binding signal,[18],"1.28 fold enrichment (6-mer frequency, TF over GST control)"
same,binding signal,[19],"1.14 fold enrichment (6-mer frequency, TF over GST control)"
